We go through 89 compounds from PubChem BioAssay AID1259415 (National Center for Advancing Translational Sciences (NCATS), 2018).

About 18,000 (4.4%) of roughly 410,000 compounds were called active. Inconclusive results (about 7%) are left out. Rule as the data show it: active = activity change below about -60%; inconclusive = no clear call, values can overlap the other calls; inactive = above about -39%. Shown is part of a subset that was picked to be rich in actives.
% is scaled to controls: 0 for no effect and ±100 for the full control effect.

This assay in a line: qHTS Assay for inhibitors of the human cytomegalovirus (HCMV). As to conditions: HFF cells, HCMV-luciferase reporter, 72 h; at 57.5 µM; stronger effect = lower value. Summed up: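 Cell-based, HFFs, 1000 cells/well, 16 h 37C; cpds in DMSO + HCMV-luc, MOI 1 PFU/cell; 72 h 37C; OneGlo luminescence after 5 min RT; norm. to buffer vs Salinomycin 10uM.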
Consider `CN(CC(=O)NCc1cccnc1)S(=O)(=O)c1cc(Cl)ccc1Cl`, for which the activity change, negative = inhibition is -21.9% (inactive).
The figure for `Cc1ccccc1CS(=O)(=O)CC1Nc2ccc(C(=O)NCc3ccc(Cl)cc3)cc2NC1=O` (centres undefined) is 2.23% (inactive); for `COC(=O)[C@@]1(C#N)CC(=O)N([C@@H](C)c2ccccc2)[C@H]1c1ccccc1` it is -35.4% (inactive).
As for `COc1ccc(Nc2cc(Sc3ccc(OC)cc3)ncn2)cc1`, the activity change, negative = inhibition is -88.8% (active).
As for `COc1ccc(C(=O)NC2CCCc3c2cnn3-c2cccc(C)c2C)c(OC)n1` (centres undefined), the activity change, negative = inhibition was -87% (active).
The figure for `Cc1ccc2c(c1)c1c(c(=O)n(-c3ccccc3)c(=O)n1CC(=O)c1ccc(Cl)cc1)n2C` is 7.77% (inactive); for `CCOC(=O)[C@]12CCC=C1N(Cc1cccc3ccccc13)C(=O)[C@H](CC(=O)NCc1cccc(C(F)(F)F)c1)C2` it is 19.4% (inactive).
Under `Cc1cc(NS(=O)(=O)c2ccc(NC(=O)c3ccccc3C)cc2)nc(C)n1` stands -5.8% (inactive); under `COc1cc2c(cc1OC)C(=O)NCC(C)(C)O2`, -102% (active); under `CCC(C)NC(=O)Cn1c(=O)n(-c2ccc(Cl)cc2)c(=O)c2c3c(sc21)CCCC3` (centres undefined), 12.8% (inactive).
The figure for `O=C(NCc1ccc2c(c1)CCN2C(=O)c1ccccc1)Nc1cc(F)ccc1F` is -84.8% (active); for `O=C1C(C=NCC2CCCO2)=C(O)c2ccccc21` (centres undefined) it is 69.7% (inactive).
Take `CCOc1cc2[nH]c(=S)n(Cc3ccc(C(=O)N4CCN(C)CC4)cc3)c(=O)c2cc1OCC`: the activity change, negative = inhibition was -95.9% (active).
Under `CSc1ccc(CCNC(=O)c2cc(C)nc3c2c(C)nn3-c2cccc(F)c2)cc1` stands 30.7% (inactive); under `Cn1c(N)c(C(=O)COC(=O)COc2ccc(Cl)cc2)c(=O)n(C)c1=O`, -16.9% (inactive).
The figure for `CCOc1ccccc1N1CN(Cc2ccccc2)CNC1=S` is -2.1% (inactive); for `CCOc1ccc2oc(=O)cc(CN3CCN(C(=O)c4ccc(F)cc4)CC3)c2c1` it is -25.5% (inactive).
Under `COc1ccc(NC(=O)CCNC(=O)Cn2ccc3ccccc3c2=O)c(OC)c1` stands -21.8% (inactive).
On to `CCOc1ccc(-c2cn(S(=O)(=O)c3cccc4nsnc34)nc2N)cc1`, for which the activity change, negative = inhibition was -29.7% (inactive).
For `COC(=O)c1sccc1S(=O)(=O)N(CC(=O)Nc1ccc(C)c(F)c1)c1ccc(C)c(C)c1`, the activity change, negative = inhibition is -9.21% (inactive).
The figure for `CCCCN(C)C(=O)c1ccc2c(c1)N(CC)C(=O)c1ccccc1S2(=O)=O` is -8.24% (inactive); for `CCc1ccc(CN(Cc2ccco2)C(=O)COc2ccc(Cl)c(C)c2)cc1` it is -9.02% (inactive); for `COc1ccc(NC(=O)c2cc3cc(C)ccc3n2C)cc1` it is 5.58% (inactive).
Regarding `CN(C)CCOC(=O)C(c1ccccc1)C1(O)CCCC1` (centres undefined), the activity change, negative = inhibition was 31.9% (inactive).
The figure for `COc1ccccc1CNC(=O)CS(=O)(=O)c1cccc2nsnc12` is 22.9% (inactive); for `O=C(COc1ccc(Cl)cc1)Nc1ccc(-c2nc3cc(Cl)ccc3o2)c(O)c1` it is 71.6% (inactive); for `Cc1nc2ccccc2c2oc(C(=O)NCCCN3CCC(C)CC3)cc12` it is 52.7% (inactive).
The figure for `CCCSc1nc2sc3c(c2c(=O)n1-c1cccc(Br)c1)CC(C)(C)OC3` is -0.221% (inactive); for `CC1CC(C)CN(C/C=C/c2ccccc2[N+](=O)[O-])C1` (centres undefined) it is 71.9% (inactive).
Regarding `O=C(COC(=O)CCc1c[nH]c2ccccc12)Nc1cccc(Cl)c1`, the activity change, negative = inhibition was -16% (inactive).
Regarding `CCN(CC)CCCNC(=O)c1ccc2c(=O)n(Cc3ccc4c(c3)OCO4)c(=S)[nH]c2c1`, the activity change, negative = inhibition was 69.4% (inactive).
Under `CC(=O)NC(c1ccccc1)c1nc(-c2ccccc2C)cs1` (centres undefined) stands -25.4% (inactive); under `CN(C)C(CNC(=O)c1cc(Br)c(Br)s1)c1ccco1` (centres undefined), -67.9% (active).
`O=C(NCC1CCCCC1)NCC1CCCCC1`: the activity change, negative = inhibition is -74.2% (active).
Under `CCc1cc2c(cc3c(=O)n(CC(=O)NCc4cccc(Cl)c4)nc(CC)n32)s1` stands 34.4% (inactive); under `CCc1nn(CC(=O)NCC(C)c2ccccc2)c(=O)c2cc3occc3n12` (centres undefined), -13.6% (inactive); under `CCN1C(=O)c2ccccc2S(=O)c2ccc(C(=O)NCc3ccc(F)cc3)cc21` (centres undefined), 6.08% (inactive).
Under `Cc1cc2nc(NC(=O)c3ccc(S(=O)(=O)N4CCOCC4)cc3)sc2cc1C` stands 3.59% (inactive); under `O=C(N/N=C/c1c(O)n(C2CC2)c(=S)[nH]c1=O)c1ccccc1Cl`, -9.9% (inactive); under `C=CCSc1nc(N)cc(=O)[nH]1`, -24.3% (inactive).
Regarding `CCOc1ccccc1NC(=O)NC1CCCCCCC1`, the activity change, negative = inhibition was -14.2% (inactive).
Under `CN(CC(=O)O)S(=O)(=O)c1ccc2oc3ccccc3c2c1` stands -8.55% (inactive).
The figure for `CCOC(=O)c1ccc(NC(=O)Cn2c(=O)cc(C)c3c(C)nn(-c4cccc(F)c4)c32)cc1` is 2.32% (inactive).
The figure for `CC1CCN(c2ccc3c(c2)S(=O)(=O)c2cc(C(=O)O)ccc2C3=O)CC1` is 22.6% (inactive).
On to `O=C(O)/C(=C/c1cccnc1)NC(=O)c1ccccc1`, for which the activity change, negative = inhibition is 6.75% (inactive).
The figure for `O=C(NCc1ccc(F)cc1)c1ccc2nc(N3CCCCC3)sc2c1` is 65.5% (inactive); for `O=C(NC1CC(=O)N(c2ccccc2)C1)c1ccco1` (centres undefined) it is 43.8% (inactive).
The figure for `Oc1cccc(C2c3[nH]c4ccccc4c3CCN2Cc2cnn(-c3ccccc3)c2)c1` (centres undefined) is 19.4% (inactive); for `CC(=O)N1C[C@@H](CO)[C@@H](N(C)C(=O)c2ccco2)C[C@H]1c1ccccc1` it is -4.23% (inactive); for `CCc1cccc(NC(=O)CN(C)S(=O)(=O)c2ccc3[nH]c4c(c3c2)CCCC4)c1` it is 3.8% (inactive).
For the compound `CCCCC(=O)NNC(=S)NC(=O)C(c1ccccc1)c1ccccc1`, the activity change, negative = inhibition was -31.6% (inactive).
Under `Cc1cc2oc(C(=O)N(Cc3ccc(Cl)cc3)Cc3ccco3)c(C)c2cc1Cl` stands -14.8% (inactive).
Consider `CCOc1ccc(Nc2nc3c(S(=O)(=O)c4cccc(Cl)c4)nnn3c3ccsc23)cc1`, for which the activity change, negative = inhibition is 16.8% (inactive).
The figure for `O=C(CN1CCN(Cc2ccc(Cl)cc2)C1=O)NCc1ccc(F)cc1` is -24.9% (inactive); for `COc1ccc(N2CCN(S(=O)(=O)CCNC(=O)C34CC5CC(CC(C5)C3)C4)CC2)cc1` it is -36.2% (inactive); for `Cc1cccc(Nc2cc(C)nc(-n3nc(C)cc3C)n2)c1` it is -83.8% (active).
Under `Cc1cc(NC(=O)c2ccc(-c3ccc(Cl)cc3)o2)cc(-c2nc3ncccc3o2)c1O` stands 5.53% (inactive); under `O=S(=O)(Nc1ncnc2sccc12)c1cccc(F)c1`, 30.2% (inactive).
With `Cc1nnc(C)n1-c1ccc(C(=O)Nc2cccc(Br)c2)cc1`, the activity change, negative = inhibition was 33.2% (inactive).
Under `O=C1CSc2ccc(S(=O)(=O)NCc3ccccc3)cc2N1` stands 0% (inactive); under `Cc1cccc(-n2ncc(C(=O)N3CCC(C)CC3)c2C2CCN(C(=O)OC(C)(C)C)CC2)c1`, 0% (inactive); under `O=C(N/N=C/c1cccnc1)c1cc2ccccc2cc1O`, -98% (active).
The figure for `Cc1ccc(C(=O)COC(=O)C(Cc2c[nH]c3ccccc23)NC(=O)c2ccc(Br)cc2)cc1` (centres undefined) is 0% (inactive); for `COc1ccc(CN2CCCCC2C)cc1OC` (centres undefined) it is 13.3% (inactive).
As for `COc1ccc(CCNC(=O)C(=O)NCC(c2ccco2)S(=O)(=O)c2cccs2)cc1OC` (centres undefined), the activity change, negative = inhibition is 0.563% (inactive).
The figure for `CCOc1ccc(N2C(=O)CSC2=NC#N)cc1` is -101% (active); for `COc1cc(C(=O)Nc2cc(C(F)(F)F)ccc2N2CCOCC2)ccc1O` it is 37.5% (inactive).
For the compound `CC(=O)Nc1ccc(NC(=O)CCCc2nc(-c3ccc(C(C)(C)C)cc3)no2)cc1`, the activity change, negative = inhibition is -87.3% (active).
As for `O=C(Cn1cc(SCc2cccc(Cl)c2)c2ccccc21)N1CCCCC1`, the activity change, negative = inhibition is 24.5% (inactive).
`Cn1c(CNC(=O)c2ccco2)nnc1SCC(=O)N1CCN(c2ccccc2)CC1`: the activity change, negative = inhibition was 9.34% (inactive).
With `CCCCCCCCCCCCn1ccc(=N)cc1`, the activity change, negative = inhibition was -96.6% (active).
Under `CCC(=O)Nc1ccccc1-c1nc2ccccc2n(CC(=O)Nc2ccc(C)c(C)c2)c1=O` stands 4.84% (inactive); under `c1ccc2c(c1)OCC(c1nn3cnnc3s1)O2` (centres undefined), -4.38% (inactive); under `COc1cccc(-c2nnc(SCC(=O)N3CCC(C)CC3)o2)c1`, -9.59% (inactive).
For `Cc1ccc(C)c(Cn2c(C)c(CNCc3ccc(F)cc3)c(C(=O)O)c2C)c1`, the activity change, negative = inhibition is 18.1% (inactive).
`CN(Cc1cccc2ncccc12)C(=O)CC1C(=O)NCCN1Cc1ccc(F)cc1` (centres undefined): the activity change, negative = inhibition was -30.9% (inactive).
The figure for `O=C(CC1C(=O)N(c2ccccc2)C(=O)N1CCc1cccs1)Nc1ccc(F)cc1` (centres undefined) is -11.5% (inactive); for `Cn1c(CN2CCOCC2)nc2cc(NC(=O)c3ccc(Cl)cc3)ccc21` it is -84.5% (active).
On to `COC(=O)c1c(-c2ccsc2)oc2ccc(-c3cc(OC)c(OC)c(OC)c3)cc12`, for which the activity change, negative = inhibition was 8.37% (inactive).
The figure for `NS(=O)(=O)c1ccc(NC(=O)COc2ccc(S(=O)(=O)NC3CCCCC3)cc2)cc1` is 15.5% (inactive); for `CCC(=O)c1ccc(OCC(O)CN2CCN(c3cccc(C(F)(F)F)c3)CC2)cc1` (centres undefined) it is -2.36% (inactive).
Turning to `CCNC(=O)C1CCCN(C(=O)c2cc(F)ccc2C)CC1` (centres undefined), the activity change, negative = inhibition is -4.35% (inactive).
As for `CC(C)NC(=O)c1ccc(Sc2ccccc2)c([N+](=O)[O-])c1`, the activity change, negative = inhibition was -15.4% (inactive).
Turning to `O=C(CN1CCN(c2ccc(Cl)cc2)CC1)c1ccccc1`, the activity change, negative = inhibition is -68.8% (active).
Take `Cc1c(C(=O)NCc2ccccc2)cnn1-c1ccccc1`: the activity change, negative = inhibition is -15.9% (inactive).
Turning to `C/C(=N\NC(=O)Cc1ccc(Cl)cc1)c1ccccn1`, the activity change, negative = inhibition was -98.9% (active).
Under `N/C(=N\OC(=O)CCc1ccccc1)c1ccc(Cl)cc1` stands 10.6% (inactive).
For the compound `CC1CN(C(=O)N2CCC(C(=O)NCc3ccco3)CC2)c2cc(Cl)ccc2O1` (centres undefined), the activity change, negative = inhibition was -3.73% (inactive).
The figure for `O=C(Nc1cc(-c2nc3ccccc3o2)ccc1Cl)c1cc([N+](=O)[O-])ccc1N1CCOCC1` is 17.1% (inactive).
